Source: PubChem BioAssay
IP6K1 inh – Primary qHTS assay for small molecule inhibitors of Inositol hexaphosphate kinase 1 (IP6K1). Inositol hexakisphosphate kinase 1 (Homo sapiens), Q92551. IP6K1 kinase, ADP-Glo luminescence, 2 h; hits give low values. activity change, % (series mostly up to about 58 µM). 0.81% of 140,000 active. AID 1645851, 2021; in the data active = activity change below about -25%
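ADP-Glo luminescence measures ADP made by human IP6K1 during a 2 h RT reaction with ATP/IP6 (mix at 1.3 mM/130 uM); top library doses 57.5 and 19.1 uM final.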
GPT2 inhibitor – Primary qHTS assay for inhibitors of Glutamate pyruvate transaminase 2 (GPT2); Recombinant GPT2, coupled pyruvate oxidase/HRP Amplex Red fluorescence; Potency, µM (doses to about 57.7 µM), without a hit: at the top dose activity change, negative = inhibition, actives largely listed as inhibitors; 0.25% of 100,000 active; Alanine aminotransferase 2 (Homo sapiens), Q8TD30; also: potency is read from the fitted curve at half-maximal effect; nearly all actives have a fitted effect of over 60% in size
Target sequence (Q8TD30 whole entry, looked up): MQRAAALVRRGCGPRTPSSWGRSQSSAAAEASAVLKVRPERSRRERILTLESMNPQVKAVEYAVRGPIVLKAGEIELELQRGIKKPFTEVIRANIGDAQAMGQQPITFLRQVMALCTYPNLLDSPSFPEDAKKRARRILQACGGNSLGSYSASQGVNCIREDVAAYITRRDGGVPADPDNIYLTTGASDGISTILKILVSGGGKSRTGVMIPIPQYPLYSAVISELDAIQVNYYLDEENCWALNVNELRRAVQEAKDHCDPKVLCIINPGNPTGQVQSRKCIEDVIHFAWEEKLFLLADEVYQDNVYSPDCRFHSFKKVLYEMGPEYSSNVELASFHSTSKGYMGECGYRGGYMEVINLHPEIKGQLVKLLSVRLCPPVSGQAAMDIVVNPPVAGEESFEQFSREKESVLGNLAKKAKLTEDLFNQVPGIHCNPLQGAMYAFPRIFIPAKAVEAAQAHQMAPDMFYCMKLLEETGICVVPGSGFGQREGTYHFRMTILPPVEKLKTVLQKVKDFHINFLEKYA
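Fluorescence read-out: pyruvate from GPT2 turnover coupled to pyruvate oxidase, HRP and Amplex Red (0.2mM ThPP, 0.2U/mL PO and HRP, 50uM Amplex final). Substrates 250uM a-KG, 2mM L-alanine; enzyme 10ng/uL; 30 min RT.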
SNCA expr inh – Primary qHTS assay for inhibitors of alpha-synuclein gene (SNCA) expression; HEK-293 SNCA-luciferase knock-in, luminescence, 24 h; Potency, µM (titrated, usually from 57.2 µM), for the others: at the top dose activity change, negative = inhibition, most hits filed as inhibitors; 0.17% of 140,000 active; AID 1671194, 2021;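 also: potency is read from the fitted curve at half-maximal effect; plate controls were DMSO cells for no effect and cell-free wells for full effect; nearly all actives have a fitted effect of over 45% in size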
HEK293 viab – GF-AFC viability counterscreen for inhibitors of alpha-synuclein gene (SNCA) expression. Potency, µM (series often up to 57.1 µM), for inactives: at the top dose activity change, negative = cytotoxicity, most hits filed as cytotoxic. HEK-293-SNCA-luc viability, GF-AFC fluorescence, 24 h. 0.12% of 150,000 active;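 also: potency is read from the fitted curve at half-maximal effect; 0% = DMSO-treated cells and -100% = medium-only wells without cells; nearly all actives have a fitted effect of over 30% in size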
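Cytotoxicity counterscreen: after 24 h compound treatment of genome-edited SNCA-luciferase HEK-293 cells, live-cell protease substrate GF-AFC read by fluorescence after 30 min; activity scaled between DMSO (0%) and medium-only (-100%), curves Hill-fitted.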
IP6K1 conf – Confirmatory qHTS assay for small molecule inhibitors of Inositol hexaphosphate kinase 1 (IP6K1). 13% of 1,200 active. recombinant IP6K1 kinase, ADP-Glo luminescence, 2 h. shares compounds with IP6K1 inh. Potency, µM (titrated, usually from 49 µM), without a hit: top-dose activity change, negative = inhibition, actives largely listed as inhibitors; also: potency is read from the fitted curve at half-maximal effect; nearly all actives have a fitted effect of over 65% in size
* = called active by the depositor; i = inactive; ? = inconclusive; . = no result shown; [ ] = dose if it differs, or a comment. Shown are actives, neighbours in structure and some others; about 1% of the full set was active somewhere. Unless noted, calls follow the shape of the dose curve; as a rule, active = well fitted curve in the direction sought with a large enough effect; inconclusive = small, poorly fitted or top-dose-only effect, or another doubt; inactive = no such curve, though single readings can be large; an effect the other way counts as inactive or inconclusive. Unless noted, % is scaled to controls: 0 for no effect and ±100 for the full control effect.

SMILES	IP6K1 inh	GPT2 inhibitor	SNCA expr inh	HEK293 viab	IP6K1 conf
Cc1c(C)n(Cc2ccc(-c3ccccc3C(=O)O)cc2)c2ccc(C(=O)N[C@@H](C)c3ccc([N+](=O)[O-])cc3)cc12	-27*	i	-12%	21%	?
CCOc1ccccc1NC(=O)Cn1nc2c3cc(F)ccc3n(Cc3cccc(C)c3)cc-2c1=O	-34*	.	7%	-5%	9%
CC(=O)c1cccc(NC(=O)Cn2ccn3nc(-c4ccc(F)cc4)c(CO)c3c2=O)c1	-30*	i	?	-28%	-13%
COc1cc(O)c2c(c1)C1=CC(O)C(O)CC1(C)OC2=O (configuration not stated)	-9	i	.	1%	.
COc1ccc(C(=O)NC2CCN(c3ccc4nnc(C5CC5)n4n3)CC2)cc1	13	.	.	.	.
CCc1ccccc1Nc1nn2c(=O)c3ccc(C(=O)NCc4ccccc4Cl)cc3nc2s1	-26*	.	2%	-19%	1%
COc1ccccc1Nc1ccnc(N2CCCC(C(=O)NCCc3ccccc3)C2)n1 (configuration not stated)	14	i	8%	-20%[12.5 µM]	.
Cc1cnc(CCNS(=O)(=O)c2cccc(F)c2)n1Cc1ccc(F)cc1	1	-7%	9%	2%	.
COc1cccc(N2CCN(C(=O)CCSCc3ccccc3F)CC2)c1	-29*	.	45%	3%	-13%
CC(=O)Nc1ccc(-n2c(CCC(=O)O)ccc2-c2ccc(C)cc2)cc1	16	.	-17%	-2%	.
COc1ccccc1-c1nc(-c2c(C)noc2C)cc2cc(CN(C)C)oc12	19	i	52%[87.6 µM]	-4%[87.6 µM]	.
COc1ccccc1N1CCN(C(=O)CCc2ccccc2C)CC1=O	-34*	-8%[11.5 µM]	13%	1%	-16%
CCOCC1(C)COc2ccc(C(=O)Nc3cccc(N(C)C)c3)cc2N1 (configuration not stated)	-17	4%[88.5 µM]	-3%[87.6 µM]	-5%[87.6 µM]	.
Cc1cccc(OCCCCn2c(C3CC(=O)N(c4ccc(C)cc4C)C3)nc3ccccc32)c1 (configuration not stated)	-39*	.	?	?	-18%
CC(C)C(=O)c1cc2c(cc1NC(=O)c1ccccc1F)OCCO2	-28*	.	-10%	13%	-17%
CCCOc1ccc(-c2nc3ccc(Br)cc3c(=O)o2)cc1	-16	.	60%	24%	.
CCCCCNC(=O)C1CCCN(c2nccc(Nc3ccccc3OC)n2)C1 (configuration not stated)	28	-1%	?	-2%[12.5 µM]	.
O=C(NCCCc1ccccc1)c1n[nH]c2c1CN(C(=O)c1ccc3c(c1)OCO3)CC2	-1	?	?	9%	.
CC(C)CNc1nccc(C2(c3ccccc3Cl)CCNCC2)n1	9	i	13%	-14%	.
O=C(C1CCCCN1Cc1ccc(-c2cccs2)cc1)N1CCN(Cc2ccccc2)CC1 (configuration not stated)	3	-2%	?	10%[12.5 µM]	.
CCc1ccc(C(=O)Nc2cc(CN3CCN(C)CC3)cc(C(F)(F)F)c2)cc1C#Cc1cnc2ccnn2c1	-39*	?	24µM*	?	?
Cn1ncc2c(C(=O)NCCCNC(=O)OC(C)(C)C)cc(-c3ccccc3C(F)(F)F)nc21	-1	.	.	.	.
O=C(Nc1ccc(N2CCN(c3ccc(F)cc3)CC2)c(C(=O)O)c1)c1cccs1	-27*	.	-17%	13%	?
COCCN1C[C@H]2COc3ccc(C)cc3[C@H]2N(C(=O)CC2CCCC2)CCC1=O	3	.	.	.	.
O=C(NCC1CCOCC1)Nc1ccc(Cl)cc1C(F)(F)F	13	i	60%	7%	.
SMILES	IP6K1 inh	GPT2 inhibitor	SNCA expr inh	HEK293 viab	IP6K1 conf
O=[S+]([O-])(NC1CCN(c2nccc(Nc3ccccc3F)n2)CC1)c1cccs1	-7	-2%	22%	-6%[12.5 µM]	.
O=C(Cc1c[nH]c2ncc(-c3ccc(F)c(Cl)c3)cc12)NCc1cccnc1	-26*	1%[88.5 µM]	-19%[87.6 µM]	-18%[87.6 µM]	?
CCCCOC(=O)/C(C#N)=C/c1ccc(-c2ccc(Br)cc2)o1	-31*	.	39%	9%	9%
CCN(CC)CCn1c(-c2ccccc2)csc1=Nc1ccccc1	-20	.	?	-10%	.
CCOC(=O)c1cnc2ccc(-c3cncc(NS(=O)(=O)c4ccccc4)c3)cn12	-10	i	.	-7%	?
Cc1cc(C)cc(-c2ccc(CN3CCCC3C(=O)NCC3CC3)cc2)c1 (configuration not stated)	8	i	-22%	-6%	.
O=C(NOC[C@H](O)CO)c1ccc(F)c(F)c1Nc1ccc(I)cc1F	-6	i	-17%	-5%	-1%
O=C(NCCc1c[nH]c2ccccc12)Nc1ccccc1C(F)(F)F	-15	.	-13%	-14%	.
O=C1NC(=O)/C(=C/c2ccc(-c3ccc(F)cc3O)o2)S1	.	-22%	21%	-8%	2.6µM*
COc1ccc(CNC(=O)c2nc3cccnc3n(Cc3ccc(OC)cc3)c2=O)cc1	-3	-7%	-5%	-3%[12.5 µM]	.
CCOc1ccc(NC(=O)c2cc(-c3ccc[nH]3)n[nH]2)cc1	15	4%	13%	-11%	-4%
CCCCCNS(=O)(=O)c1ccc(N2CCCCS2(=O)=O)cc1	7	.	-3%	14%	.
CCN(c1ccccc1)c1nnc(NC(=O)Nc2cccc(Cl)c2C)s1	-102*	.	-12%	3%	-22%
COc1cncc(-c2cc(C(=O)NCc3cccnc3)c3c(c2)N(C)CCO3)c1	-28*	?	?	-12%[87.6 µM]	?
O=C(C1CCCC1)N1CCC2(CC1)CC(c1cccc(C(F)(F)F)c1)=NO2	5	.	.	.	.
O=C(NCC(=O)N1CCCCC1)c1ccc(-c2cnc3ccccc3c2)cc1	5	-23%	-29%	-5%	.
Cn1cnc2c(F)c(Nc3ccc(Br)cc3Cl)c(C(=O)NOCCO)cc21	15	4%	13%	12%	-13%
Cn1c(=O)n(C)c2cc(N3CCOCC3)c(NS(=O)(=O)c3ccc(Cl)cc3)cc21	-13	.	54%	3%	.
NCC(=O)Nc1ccc(-n2nc(C(F)(F)F)cc2-c2ccc3c(ccc4ccccc43)c2)cc1	-35*	i	34%	?	?
COc1ccc(CCC(C)=O)cc1	3	i	14%[25.6 µM]	37%[23.9 µM]	.
O=C(c1ccc(Cl)cc1)N1CCNc2cnc(Nc3cccc(C(F)(F)F)c3)nc2C1	-6	-12%	14%	0%	.
C#CCNC(=O)c1ccc(-c2ccc(OC)nn2)cc1	-8	.	.	.	.
Cc1ccc(-n2nc(CO)c(C(=O)NC(C)CCCc3ccccc3)n2)cc1 (configuration not stated)	-31*	.	40%	-8%	-18%
O=C(Cc1ccc(F)cc1)Nc1cc(-c2cccnc2)nn1-c1ccccc1	-13	i	-12%	-2%	.
